This passage reports outcome and AC50 results from PubChem BioAssay (EPA / NIEHS).

As usually defined, the AC50 is the concentration giving half of the maximal activity seen.

Experiment [1] deals with Transcription factor E2F1 (Homo sapiens) (UniProt Q01094). In words: ATG_E2F_CIS: Attagene CIS-FACTORIAL HepG2 Assay for human E2F Transcription Factor 1 (AID 2282935). The settings on record: HepG2 Attagene cis-reporter, E2F reporter RNA transcripts; actives raise or lower the signal. In short, it runs like this: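 Transient MRTU transfection of HepG2; 24 h compound exposure; RNA → oligo(dT) RT → PCR → FAM label → HpaI cut → CE fluorescence. Gain/loss of signal fit against DMSO.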

Experiment [2] can be described thus: ATG_E_Box_CIS: Attagene CIS-FACTORIAL HepG2 Assay for human Enhancer Box (E-box) (AID 2282936). Conditions: HepG2 E-box cis-reporter transcription, actives raise or lower the signal. In short, it runs like this:
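Transiently transfected HepG2, endogenous TF-driven reporters, 24 h dosing. Readout: RT-PCR plus capillary electrophoresis of fluorescent reporter fragments. Gain or loss of signal fitted bidirectionally against DMSO baseline.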

Experiment [3] is described as follows: ATG_M_61_CIS: Attagene CIS-FACTORIAL HepG2 Assay for M61 Transcription Factor (Internal Marker) (AID 2282937). Conditions: HepG2 Attagene CIS-FACTORIAL M61 internal marker reporter; actives raise or lower the signal. In short, it runs like this:
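Readout: fluorescent reporter mRNA fragments resolved by capillary electrophoresis after RT-PCR. Transiently transfected human HepG2 cells carried MRTU constructs reporting endogenous TF activity; 24 h chemical exposure; gain or loss of signal fitted relative to DMSO.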

Experiment [4] in a line: ATG_EGR_CIS: Attagene CIS-FACTORIAL HepG2 Assay for human Early Growth Response 1 (EGR1) (AID 2282938). The settings on record: HepG2 Attagene CIS-FACTORIAL EGR reporter mRNA; actives raise or lower the signal. In outline: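 Read-out: fluorescent reporter-mRNA fragments resolved by capillary electrophoresis after RT-PCR, 24 h post-dose in transiently transfected HepG2. Endogenous transcription-factor activity reported via cis-element-regulated reporter units; gain or loss fitted relative to DMSO.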

Experiment [5] is described as follows: ATG_M_19_CIS: Attagene CIS-FACTORIAL HepG2 Assay for M19 Transcription Factor (Internal Marker) (AID 2282939). The settings on record: HepG2 Attagene CIS-FACTORIAL M19 internal marker reporter; actives raise or lower the signal. In short, it runs like this: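 In this multiplexed cell assay, transiently transfected HepG2 reporter units report endogenous transcription-factor activity; after 24 hours of treatment, labelled reporter cDNA fragments are quantified by capillary electrophoresis and fitted bidirectionally against DMSO.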

A short description of experiment [6]: ATG_ERE_CIS: Attagene CIS-FACTORIAL HepG2 Assay for Estrogen Response Element (ERE) (AID 2282940). The settings on record: HepG2 ERE cis-reporter, Attagene RNA transcript; actives raise or lower the signal. In outline:
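Measuring endogenous transcription factor output, the assay doses transfected HepG2 cells for 24 hours and quantifies reporter transcripts by fluorescent RT-PCR and capillary electrophoresis, with DMSO as baseline.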

Experiment [7] can be described thus: ATG_Ets_CIS: Attagene CIS-FACTORIAL HepG2 Assay for human Erythroblast Transformation Specific (ETS) (AID 2282941). Conditions: HepG2 ETS cis-reporter transcription, actives raise or lower the signal. In outline:
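Bidirectional fit versus DMSO of reporter mRNA signal, detected by RT-PCR and capillary electrophoresis in HepG2 cells transiently transfected with cis-element reporters and dosed 24 h.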

Experiment [8] has as its target Hepatocyte nuclear factor 3-beta (Homo sapiens) (UniProt Q9Y261). In words: ATG_FoxA2_CIS: Attagene CIS-FACTORIAL HepG2 Assay for human Forkhead box A2 (FOXA2) (AID 2282942). The settings on record: HepG2 cis-reporter transcription factor activity, 24 h; actives raise or lower the signal. In outline:
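Readout: fluorescent reporter transcripts resolved by capillary electrophoresis after RT-PCR. Transiently transfected HepG2, 24 h compound exposure, endogenous TF activity at cis promoter elements. Gain or loss of signal fitted relative to DMSO.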

A short description of experiment [9]: ATG_FoxO_CIS: Attagene CIS-FACTORIAL HepG2 Assay for human Forkhead box O (FoxO) (AID 2282943). The settings on record: HepG2 Attagene cis-reporter, FoxO element, mRNA; actives raise or lower the signal. In outline:
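Read-out: fluorescence of 6-FAM-labelled reporter cDNA fragments resolved by capillary electrophoresis. Transiently transfected HepG2 cells were dosed for 24 h; activity fitted in both directions relative to DMSO controls.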

Experiment [10] can be described thus: ATG_GATA_CIS: Attagene CIS-FACTORIAL HepG2 Assay for human GATA Binding Protein (AID 2282944). The settings on record: HepG2 GATA cis-element reporter, Attagene multiplex mRNA; actives raise or lower the signal. In outline:
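Measures endogenous transcription factor-driven reporter mRNA in HepG2 cells transiently carrying cis-regulated constructs. 24 h dosing; RNA via oligo(dT) reverse transcription, PCR, HpaI digestion, capillary electrophoresis; fitted relative to DMSO.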

Experiment [11] in a line: ATG_GLI_CIS: Attagene CIS-FACTORIAL HepG2 Assay for human Zinc Finger Protein GLI1 (AID 2282945). The settings on record: HepG2, Attagene cis-factorial reporter mRNA, GLI element; actives raise or lower the signal. In outline: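 Transiently transfected HepG2 cells report endogenous transcription factor activity via cis-element-driven reporter units. After 24 h compound exposure, reporter mRNA was measured by RT-PCR with capillary electrophoresis; bidirectional fitting against DMSO baseline.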

The nature of experiment [12]: ATG_GRE_CIS: Attagene CIS-FACTORIAL HepG2 Assay for human Glucocorticoid Response Elements (GRE) (AID 2282947). The settings on record: HepG2 GRE cis-reporter, Attagene multiplex mRNA; actives raise or lower the signal. In outline: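 Read-out: fluorescent reporter-transcript fragments separated by capillary electrophoresis after RT-PCR. Transiently transfected HepG2 cells carrying cis-element-driven reporter units were dosed for 24 h; gain or loss of signal fitted against DMSO control.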

A short description of experiment [13]: ATG_M_32_CIS: Attagene CIS-FACTORIAL HepG2 Assay for M32 Transcription Factor (Internal Marker) (AID 2282949).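 Further: background control marker of the multiplexed CIS panel rather than a real target.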 The settings on record: HepG2 Attagene cis-factorial M32 reporter, mRNA; actives raise or lower the signal. In outline:
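Transient MRTU transfection of HepG2; 24 h compound treatment; TriZol RNA, oligo(dT) RT, reporter PCR, 6-FAM primer extension, HpaI cut, CE. Gain/loss of signal vs DMSO.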

Experiment [14] in a line: ATG_M_06_CIS: Attagene CIS-FACTORIAL HepG2 Assay for M06 Transcription Factor (Internal Marker) (AID 2282950). The settings on record: HepG2 Attagene CIS-FACTORIAL M06 internal marker reporter; actives raise or lower the signal. In outline: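 One of many multiplexed endpoints: HepG2 reporter mRNA after 24 h dosing, detected by RT-PCR and capillary electrophoresis fluorescence; gain or loss of signal analysed against DMSO.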

In experiment [15] the target is Hypoxia-inducible factor 1-alpha (Homo sapiens) (UniProt Q16665). The experiment can be described thus: ATG_HIF1a_CIS: Attagene CIS-FACTORIAL HepG2 Assay for human Hypoxia Inducible Factor 1 (HIF1A) (AID 2282951). The settings on record: HepG2 Attagene cis-factorial HIF1a reporter transcription; actives raise or lower the signal. In short, it runs like this:
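RT-PCR/capillary electrophoresis fluorescence readout of reporter transcripts from endogenous-TF-driven cis elements in transfected HepG2 cells, 24 h exposure; activity fitted in both directions against DMSO controls.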

Experiment [16] has as its target Hepatocyte nuclear factor 6 (Homo sapiens) (UniProt Q9UBC0). In words: ATG_HNF6_CIS: Attagene CIS-FACTORIAL HepG2 Assay for human Hepatocyte Nuclear Factor 6 (HNF6) (AID 2282952). The settings on record: HepG2 Attagene cis-factorial HNF6 reporter transcription; actives raise or lower the signal. In short, it runs like this: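 First, HepG2 cells were transfected with the multiplexed cis reporter library and dosed with chemical for 24 h. Next, RNA was reverse-transcribed, PCR-amplified and fluorescently labelled. Finally, HpaI-digested fragments were read by capillary electrophoresis.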

Experiment [17] addresses Heat shock factor protein 1 (Homo sapiens) (UniProt Q00613). The experiment can be described thus: ATG_HSE_CIS: Attagene CIS-FACTORIAL HepG2 Assay for human Heat Shock Transcription Factor 1 (HSE) (AID 2282953). The settings on record: HepG2 HSE cis-reporter, Attagene RNA transcription; actives raise or lower the signal. In short, it runs like this: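 Using HepG2 with transfected cis-driven reporter constructs, compound effects on endogenous factor activity are scored as reporter mRNA change at 24 h. Detection: RT-PCR, HpaI digestion, capillary electrophoresis; bidirectional fitting to DMSO.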

Experiment [18] in a line: ATG_MRE_CIS: Attagene CIS-FACTORIAL HepG2 Assay for human Metal Responsive Element (MRE) (AID 2282954). Conditions: HepG2 MRE cis-reporter transcription, Attagene multiplex; actives raise or lower the signal. In outline: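 RT-PCR/capillary electrophoresis readout of reporter mRNA, 24 h post-dosing, in HepG2 cells transfected with multiplexed cis-regulated reporter constructs. Gain or loss of signal fitted bidirectionally against DMSO baseline.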

The nature of experiment [19]: ATG_ISRE_CIS: Attagene CIS-FACTORIAL HepG2 Assay for human Interferon Regulatory Factor 1 (IRF1) binding to an Interferon-Stimulated Response Element (ISRE) (AID 2282948). Conditions: HepG2 ISRE cis-reporter (Attagene), mRNA transcription readout; actives raise or lower the signal. In short, it runs like this: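 Uses HepG2 liver cells transfected with cis-regulated reporters and measures mRNA 24 h post-dosing through RT-PCR, primer-extension labelling and capillary electrophoresis, with DMSO as negative control.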

SMILES strings stand for the structures. Activity calls are given as the source filed them. How the source made its calls: active means hit-call score of the fitted dose curve at least 0.9, where 1 is the maximum; inactive means score below 0.9.

Hypoxia-inducible factor 1-alpha (Homo sapiens), sequence (Q16665 whole entry, looked up): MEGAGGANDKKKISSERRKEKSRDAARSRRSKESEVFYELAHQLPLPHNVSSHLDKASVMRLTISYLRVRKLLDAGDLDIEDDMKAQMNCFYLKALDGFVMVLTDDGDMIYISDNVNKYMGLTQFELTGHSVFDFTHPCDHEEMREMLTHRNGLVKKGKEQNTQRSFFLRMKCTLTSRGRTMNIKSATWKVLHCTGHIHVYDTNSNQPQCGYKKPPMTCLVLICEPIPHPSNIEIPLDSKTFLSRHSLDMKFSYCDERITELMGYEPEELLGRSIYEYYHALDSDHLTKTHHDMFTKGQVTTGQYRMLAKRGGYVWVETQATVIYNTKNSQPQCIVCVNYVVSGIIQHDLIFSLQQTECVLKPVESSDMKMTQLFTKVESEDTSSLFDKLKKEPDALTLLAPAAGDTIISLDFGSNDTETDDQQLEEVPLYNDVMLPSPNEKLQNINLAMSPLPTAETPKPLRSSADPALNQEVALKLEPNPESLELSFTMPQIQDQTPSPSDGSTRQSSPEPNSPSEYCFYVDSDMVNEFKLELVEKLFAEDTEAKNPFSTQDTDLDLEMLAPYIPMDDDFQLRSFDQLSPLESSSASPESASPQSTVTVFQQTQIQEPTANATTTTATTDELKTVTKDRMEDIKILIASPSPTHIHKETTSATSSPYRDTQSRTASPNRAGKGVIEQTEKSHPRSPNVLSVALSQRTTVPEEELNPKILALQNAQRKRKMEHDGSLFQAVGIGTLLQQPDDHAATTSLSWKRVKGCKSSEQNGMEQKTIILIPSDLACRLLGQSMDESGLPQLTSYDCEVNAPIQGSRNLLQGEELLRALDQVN
Heat shock factor protein 1 (Homo sapiens), sequence (Q00613 whole entry, looked up): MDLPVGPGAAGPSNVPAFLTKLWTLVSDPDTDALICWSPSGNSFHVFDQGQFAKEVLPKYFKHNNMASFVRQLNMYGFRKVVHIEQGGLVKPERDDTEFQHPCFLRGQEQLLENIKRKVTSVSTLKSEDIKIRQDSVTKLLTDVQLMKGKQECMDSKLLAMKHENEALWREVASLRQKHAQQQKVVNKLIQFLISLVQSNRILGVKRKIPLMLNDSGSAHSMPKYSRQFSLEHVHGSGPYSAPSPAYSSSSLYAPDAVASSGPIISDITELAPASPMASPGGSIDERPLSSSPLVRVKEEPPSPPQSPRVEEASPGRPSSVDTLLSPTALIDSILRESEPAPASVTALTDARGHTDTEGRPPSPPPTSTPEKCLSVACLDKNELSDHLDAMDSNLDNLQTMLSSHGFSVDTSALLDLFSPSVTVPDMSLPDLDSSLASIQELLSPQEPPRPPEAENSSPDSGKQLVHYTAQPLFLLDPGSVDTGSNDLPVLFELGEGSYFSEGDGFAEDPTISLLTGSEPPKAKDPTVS
Hepatocyte nuclear factor 3-beta (Homo sapiens), sequence (Q9Y261 whole entry, looked up): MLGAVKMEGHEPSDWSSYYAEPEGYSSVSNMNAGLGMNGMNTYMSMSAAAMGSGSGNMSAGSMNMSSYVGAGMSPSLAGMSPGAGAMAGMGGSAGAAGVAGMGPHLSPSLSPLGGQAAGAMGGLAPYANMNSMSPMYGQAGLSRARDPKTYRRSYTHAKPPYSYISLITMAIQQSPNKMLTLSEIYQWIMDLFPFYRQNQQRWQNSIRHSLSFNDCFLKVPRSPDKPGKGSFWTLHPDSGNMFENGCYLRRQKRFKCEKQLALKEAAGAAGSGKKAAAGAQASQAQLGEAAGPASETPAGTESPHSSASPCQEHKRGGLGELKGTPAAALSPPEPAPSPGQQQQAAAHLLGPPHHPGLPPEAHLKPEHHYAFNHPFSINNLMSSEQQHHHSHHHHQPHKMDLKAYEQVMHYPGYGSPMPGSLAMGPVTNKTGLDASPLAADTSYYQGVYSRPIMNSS
Hepatocyte nuclear factor 6 (Homo sapiens), sequence (Q9UBC0 whole entry, looked up, the tested form may be a part): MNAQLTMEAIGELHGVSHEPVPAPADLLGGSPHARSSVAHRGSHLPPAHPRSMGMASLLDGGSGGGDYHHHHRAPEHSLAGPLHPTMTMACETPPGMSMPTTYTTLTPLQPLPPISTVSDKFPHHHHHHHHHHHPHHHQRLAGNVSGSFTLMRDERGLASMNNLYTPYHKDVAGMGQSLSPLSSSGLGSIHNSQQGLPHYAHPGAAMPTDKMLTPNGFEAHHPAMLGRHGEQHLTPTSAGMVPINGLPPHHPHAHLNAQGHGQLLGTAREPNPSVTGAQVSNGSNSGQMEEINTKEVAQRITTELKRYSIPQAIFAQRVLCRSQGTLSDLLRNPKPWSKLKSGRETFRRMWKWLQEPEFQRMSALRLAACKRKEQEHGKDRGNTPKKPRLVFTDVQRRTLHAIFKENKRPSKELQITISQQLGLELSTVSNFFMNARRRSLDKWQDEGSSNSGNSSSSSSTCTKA
Transcription factor E2F1 (Homo sapiens), sequence (Q01094 whole entry, looked up): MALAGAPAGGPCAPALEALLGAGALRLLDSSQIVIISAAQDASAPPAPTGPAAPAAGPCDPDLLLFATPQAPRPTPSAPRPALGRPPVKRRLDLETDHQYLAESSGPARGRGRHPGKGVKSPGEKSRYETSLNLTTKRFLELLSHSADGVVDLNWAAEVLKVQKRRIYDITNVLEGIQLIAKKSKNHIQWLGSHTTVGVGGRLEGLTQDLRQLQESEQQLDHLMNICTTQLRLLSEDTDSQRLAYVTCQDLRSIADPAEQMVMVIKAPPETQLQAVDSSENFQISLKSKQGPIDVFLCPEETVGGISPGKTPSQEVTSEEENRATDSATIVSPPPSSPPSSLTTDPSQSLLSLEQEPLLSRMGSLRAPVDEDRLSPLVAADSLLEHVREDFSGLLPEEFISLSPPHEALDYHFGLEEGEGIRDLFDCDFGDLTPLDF

On to `COC(=O)c1ccc(C(=O)OC)c(C(=O)OC)c1`, for which the compound was called inactive in [1], in experiment [2], in experiment [3], in experiment [4], in experiment [5] and in [6]. The outcome in [7], in [8], in experiment [9], in experiment [10], in [11] and in experiment [12] was inactive. Further, the call in [13], in experiment [14], in [15], in [16], in experiment [17] and in experiment [18] was inactive.

On to `CCCCCCCCCCCC(=O)OCC`, for which the call in [1], in [2], in [3], in [4], in experiment [5] and in experiment [6] was inactive. Besides, the result in [7], in experiment [8], in experiment [9], in experiment [10], in [11] and in experiment [19] was inactive. The call in experiment [13], in experiment [14], in [15], in experiment [16], in experiment [17] and in experiment [18] was inactive.

On to `Clc1cc(Cl)c(Cl)c(Cl)c1Cl`, for which the result in [1], in experiment [2], in experiment [3], in experiment [4], in experiment [5] and in experiment [6] was inactive. The compound was classed as inactive in experiment [7], in experiment [8], in experiment [9], in experiment [10], in [11] and in [12]. The result in experiment [13], in [14], in [16], in experiment [17] and in experiment [18] was inactive. Also, in experiment [15], the AC50 is 27.7 µM (active).

For `Nc1nc(N)nc(-c2ccccc2)n1`, the compound was classed as inactive in experiment [1], in [2], in [3], in [4], in experiment [5] and in experiment [6]. Besides, the outcome in experiment [7], in [8], in [9], in [10], in [11] and in [12] was inactive. Further, the result in experiment [19], in experiment [13], in experiment [14], in experiment [15], in experiment [16] and in [18] was inactive.

`C=CC(=O)NCOCCCC`: the outcome in [1], in experiment [2], in [3], in [4], in [5] and in [6] was inactive. Further, the result in experiment [7], in [8], in experiment [9], in [10], in [11] and in [19] was inactive. Moreover, the result in experiment [13], in experiment [14], in experiment [15], in [16], in experiment [17] and in experiment [18] was inactive.

As to `COC(=O)C=Cc1ccccc1`, the compound was classed as inactive in [1], in experiment [2], in [3], in experiment [4], in [5] and in experiment [6]. For the same compound, the outcome in experiment [7], in experiment [8], in experiment [9], in experiment [10], in experiment [11] and in experiment [12] was inactive. Also, the call in [19], in [13], in experiment [14], in [16] and in experiment [18] was inactive.

As to `CCOC(=O)c1ccc(C)cc1`, the compound was called inactive in experiment [1], in experiment [2], in experiment [3], in experiment [4], in experiment [5] and in experiment [6]. The result in [7], in [8], in [9], in [10], in experiment [11] and in [12] was inactive. The call in experiment [13], in experiment [14], in experiment [15], in experiment [16], in [17] and in experiment [18] was inactive.

With `CC(C)CCCCCOC(=O)CS`, the result in [1], in experiment [2], in [3], in experiment [4], in [5] and in [6] was inactive. Also, the result in experiment [7], in experiment [8], in experiment [10], in [11], in experiment [12] and in experiment [19] was inactive. The compound was called inactive in [14], in experiment [15], in experiment [16], in experiment [17] and in experiment [18].
